We go through 33 sequences from paper PMC12820563, “FoxP3 forms a head-to-head dimer in vivo and stabilizes its multimerization on adjacent microsatellites”.

Whole data set: some 16,000 sequences, median “rpm ratio (pull-down/input)” near 0.94, cut for the highest 2% near 1.7. The entries come from a sample that favours the highest values as a whole.

This test has as its target T1, MBP-FoxP1dN (Mus musculus, UniProt P58462 326-579).
T1 sequence: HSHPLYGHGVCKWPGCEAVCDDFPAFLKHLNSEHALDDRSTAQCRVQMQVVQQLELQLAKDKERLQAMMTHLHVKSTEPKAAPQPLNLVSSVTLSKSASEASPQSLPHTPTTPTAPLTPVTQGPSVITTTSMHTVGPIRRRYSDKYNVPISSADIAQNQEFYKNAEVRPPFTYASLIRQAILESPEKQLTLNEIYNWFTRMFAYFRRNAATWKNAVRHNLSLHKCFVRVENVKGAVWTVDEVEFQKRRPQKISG
The test is described as follows: PD-seq (MBP pull-down with sequencing); 20 mM Tris-HCl pH 7.5, 100 mM NaCl, 1.5 mM MgCl2, 0.4 uM protein, 0.1 uM dsDNA library, 30 min, room temperature, amylose pull-down; high values mean tight binding. Conditions: protein: recombinant; tags: His6-MBP; chain copies: 2; dsDNA, one strand shown. In a few lines: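 A fragment of mouse FoxP3 or FoxP1 without its N-terminus, carrying a His6-MBP tag and produced in E. coli, was combined at 0.4 µM with a 0.1 µM degenerate double-stranded DNA library filled in with Klenow. The mixture sat for 30 min at room temperature in Tris pH 7.5 buffer containing NaCl and MgCl2. Protein–DNA complexes were captured on amylose resin, washed three times, and the DNA was freed with proteinase K, barcoded by PCR and sequenced on Illumina. Binding is expressed as reads-per-million enrichment of pull-down over input, with replicates pooled.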
With “GATGATTGTTCTCCCAGCTGATGAATTAATTTCCTCGAGTAAACAAATTTTCCTAATCTTTCTGTTCAAGCGCCATCTAC”, the binding signal is 0.884 RPM ratio (pull-down/input).

For the sequence “GATGATTGTTCTCCCAGCTGATGAATTGTTTATTTCGAGTAAACAAATTTTCCTAATCTTTCTGTTCAAGCGCCATCTAC”, the binding signal was 2.77 RPM ratio (pull-down/input).

Turning to “GATGATTGTTCTCCCAGCTGATGAATTCAACTAGTCGAGTAAACAAATTTTCCTAATCTTTCTGTTCAAGCGCCATCTAC”, the binding signal is 0.877 RPM ratio (pull-down/input).

“GATGATTGTTCTCCCAGCTGATGAATTTGTTTCATCGAGTAAACAAATTTTCCTAATCTTTCTGTTCAAGCGCCATCTAC”: the binding signal was 1.33 RPM ratio (pull-down/input).

For the sequence “GATGATTGTTCTCCCAGCTGATGAATTTGTTTAGTCGAGTAAACAAATTTTCCTAATCTTTCTGTTCAAGCGCCATCTAC”, the binding signal was 2.24 RPM ratio (pull-down/input).

With “GATGATTGTTCTCCCAGCTGATGAATTCCATGTGTCGAGTAAACAAATTTTCCTAATCTTTCTGTTCAAGCGCCATCTAC”, the binding signal was 0.939 RPM ratio (pull-down/input).

“GATGATTGTTCTCCCAGCTGATGAATTGTTTGCATCGAGTAAACAAATTTTCCTAATCTTTCTGTTCAAGCGCCATCTAC”: the binding signal was 2.26 RPM ratio (pull-down/input).

As to “GATGATTGTTCTCCCAGCTGATGAATTCCCGCCCTCGAGTAAACAAATTTTCCTAATCTTTCTGTTCAAGCGCCATCTAC”, the binding signal was 0.758 RPM ratio (pull-down/input).

On to “GATGATTGTTCTCCCAGCTGATGAATTTCATGTTTCGAGTAAACAAATTTTCCTAATCTTTCTGTTCAAGCGCCATCTAC”, for which the binding signal is 0.998 RPM ratio (pull-down/input).

On to “GATGATTGTTCTCCCAGCTGATGAATTGTTTTTATCGAGTAAACAAATTTTCCTAATCTTTCTGTTCAAGCGCCATCTAC”, for which the binding signal was 2.19 RPM ratio (pull-down/input).

Take “GATGATTGTTCTCCCAGCTGATGAATTCGTTTATTCGAGTAAACAAATTTTCCTAATCTTTCTGTTCAAGCGCCATCTAC”: the binding signal was 1.25 RPM ratio (pull-down/input).

As to “GATGATTGTTCTCCCAGCTGATGAATTGACAGTTTCGAGTAAACAAATTTTCCTAATCTTTCTGTTCAAGCGCCATCTAC”, the binding signal was 1.26 RPM ratio (pull-down/input).

Turning to “GATGATTGTTCTCCCAGCTGATGAATTTATGCAGTCGAGTAAACAAATTTTCCTAATCTTTCTGTTCAAGCGCCATCTAC”, the binding signal was 1.11 RPM ratio (pull-down/input).

As for “GATGATTGTTCTCCCAGCTGATGAATTGTGATGATCGAGTAAACAAATTTTCCTAATCTTTCTGTTCAAGCGCCATCTAC”, the binding signal is 1.42 RPM ratio (pull-down/input).

For the sequence “GATGATTGTTCTCCCAGCTGATGAATTGCGATTTTCGAGTAAACAAATTTTCCTAATCTTTCTGTTCAAGCGCCATCTAC”, the binding signal is 1.25 RPM ratio (pull-down/input).

“GATGATTGTTCTCCCAGCTGATGAATTCTTTGTCTCGAGTAAACAAATTTTCCTAATCTTTCTGTTCAAGCGCCATCTAC”: the binding signal was 0.931 RPM ratio (pull-down/input).

In the case of “GATGATTGTTCTCCCAGCTGATGAATTTAGATGATCGAGTAAACAAATTTTCCTAATCTTTCTGTTCAAGCGCCATCTAC”, the binding signal is 1.11 RPM ratio (pull-down/input).

As for “GATGATTGTTCTCCCAGCTGATGAATTTATTACCTCGAGTAAACAAATTTTCCTAATCTTTCTGTTCAAGCGCCATCTAC”, the binding signal is 1.2 RPM ratio (pull-down/input).

For the sequence “GATGATTGTTCTCCCAGCTGATGAATTTTTAAGTTCGAGTAAACAAATTTTCCTAATCTTTCTGTTCAAGCGCCATCTAC”, the binding signal was 0.97 RPM ratio (pull-down/input).

Turning to “GATGATTGTTCTCCCAGCTGATGAATTAAACTCTTCGAGTAAACAAATTTTCCTAATCTTTCTGTTCAAGCGCCATCTAC”, the binding signal is 0.825 RPM ratio (pull-down/input).

As for “GATGATTGTTCTCCCAGCTGATGAATTATTTTCATCGAGTAAACAAATTTTCCTAATCTTTCTGTTCAAGCGCCATCTAC”, the binding signal was 1.27 RPM ratio (pull-down/input).

As to “GATGATTGTTCTCCCAGCTGATGAATTGGTACCTTCGAGTAAACAAATTTTCCTAATCTTTCTGTTCAAGCGCCATCTAC”, the binding signal is 0.97 RPM ratio (pull-down/input).

In the case of “GATGATTGTTCTCCCAGCTGATGAATTTCTTCTTTCGAGTAAACAAATTTTCCTAATCTTTCTGTTCAAGCGCCATCTAC”, the binding signal is 1.01 RPM ratio (pull-down/input).

As for “GATGATTGTTCTCCCAGCTGATGAATTACTCACATCGAGTAAACAAATTTTCCTAATCTTTCTGTTCAAGCGCCATCTAC”, the binding signal was 1.28 RPM ratio (pull-down/input).

On to “GATGATTGTTCTCCCAGCTGATGAATTGTTGCACTCGAGTAAACAAATTTTCCTAATCTTTCTGTTCAAGCGCCATCTAC”, for which the binding signal was 1.76 RPM ratio (pull-down/input).

For the sequence “GATGATTGTTCTCCCAGCTGATGAATTTTCATCCTCGAGTAAACAAATTTTCCTAATCTTTCTGTTCAAGCGCCATCTAC”, the binding signal was 0.875 RPM ratio (pull-down/input).

Regarding “GATGATTGTTCTCCCAGCTGATGAATTGGGGCACTCGAGTAAACAAATTTTCCTAATCTTTCTGTTCAAGCGCCATCTAC”, the binding signal is 0.856 RPM ratio (pull-down/input).

Turning to “GATGATTGTTCTCCCAGCTGATGAATTTTTGTAATCGAGTAAACAAATTTTCCTAATCTTTCTGTTCAAGCGCCATCTAC”, the binding signal was 1.78 RPM ratio (pull-down/input).

On to “GATGATTGTTCTCCCAGCTGATGAATTAATGTTATCGAGTAAACAAATTTTCCTAATCTTTCTGTTCAAGCGCCATCTAC”, for which the binding signal was 1.95 RPM ratio (pull-down/input).

On to “GATGATTGTTCTCCCAGCTGATGAATTTGGTTATTCGAGTAAACAAATTTTCCTAATCTTTCTGTTCAAGCGCCATCTAC”, for which the binding signal was 1.15 RPM ratio (pull-down/input).

Regarding “GATGATTGTTCTCCCAGCTGATGAATTGAATATATCGAGTAAACAAATTTTCCTAATCTTTCTGTTCAAGCGCCATCTAC”, the binding signal was 1.04 RPM ratio (pull-down/input).

For “GATGATTGTTCTCCCAGCTGATGAATTTATTGTTTCGAGTAAACAAATTTTCCTAATCTTTCTGTTCAAGCGCCATCTAC”, the binding signal is 2.09 RPM ratio (pull-down/input).

“GATGATTGTTCTCCCAGCTGATGAATTCAATTGATCGAGTAAACAAATTTTCCTAATCTTTCTGTTCAAGCGCCATCTAC”: the binding signal is 1.02 RPM ratio (pull-down/input).
